High-throughput results: PubChem, several laboratories
BoNT-F LC inh = BoNT/F light chain protease inhibitors, primary screen, biochemical, flow cytometry, MLPCN library; Botulinum neurotoxin type F light chain protease (Clostridium botulinum); Multiplex microsphere protease cleavage assay; inhibition, % at 10 µM; 360,000 tested, 0.22% active; AID 588497, 2011; in the data active means inhibition above about 35%, passing the limit was not always enough; inconclusive means no clear call, values can overlap the other calls; further: plate controls were buffer without enzyme for full effect and enzyme alone for no effect
MazEF act = activators of E. coli MazEF toxin-antitoxin RNase, primary screen, biochemical, fluorescence, uHTS; Endoribonuclease toxin MazF (Escherichia coli (strain K12)), P0AE70; FAM/BHQ RNA-DNA oligo cleavage fluorescence, 5 h; activation, % at 20 µM; 350,000 tested, 0.32% active; AID 504720, 2011; in the data active means activation above about 50%
Autofluor counter = counter-screen for toxin protease inhibitors: compound fluorescence. fluorescence intensity (no concentration beside the values). 360,000 tested, 3.1% active. compound autofluorescence counterscreen, microsphere flow cytometry; stronger effect = higher value; in the data active means fluorescence intensity above about 16000; inconclusive means no clear call, values can overlap the other calls
BoNT-A LC inh2 = BoNT/A light chain protease inhibitors, primary screen, biochemical, flow cytometry, MLPCN library | Botulinum neurotoxin type A light chain protease (Clostridium botulinum A str. ATCC 3502) | multiplex microsphere protease substrate cleavage | inhibition, % at 10 µM | 360,000 tested, 0.17% active; further: plate controls were buffer without enzyme for full effect and enzyme alone for no effect
PriA SSB inh = inhibitors of Klebsiella pneumoniae PriA binding to SSB C-terminal tail, primary screen, biochemical, AlphaScreen | PriA–SSB C-terminal tail interaction (Klebsiella pneumoniae) | AlphaScreen SSBct-PriA binding, biotinylated peptide | inhibition, % at 33 µM | 430,000 tested, 0.6% active; in the data active means inhibition mostly above about 37%, no sharp cut-off; inactive means mostly below about 20%;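 further: plate controls were negative control peptide for no effect and reference peptide for full effect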
Anthrax LF inh2 = Bacillus anthracis LF protease inhibitors, primary screen, biochemical, multiplex microsphere, MLPCN library. Lethal factor (Bacillus anthracis), P15917. multiplex microsphere protease cleavage assay. inhibition, % at 10 µM. 360,000 tested, 0.12% active. AID 588501, 2011; further: plate controls were buffer without enzyme for full effect and enzyme alone for no effect
An asterisk follows results filed as active; u = inconclusive; x = no result shown. Most compounds without a hit are left out; they make up all but 3.3% or so of the library. Unless noted, no stated cut-off is given here; in the data, active means inhibition above about 30%; inconclusive means no clear call, values can overlap the other calls; inactive means below that.

SMILES	BoNT-F LC inh	MazEF act	Autofluor counter	BoNT-A LC inh2	PriA SSB inh	Anthrax LF inh2
CCOC(=O)c1nn(-c2ccc(Cl)cc2)c2nc(CC)c(C#N)c(=O)n12	0	2	16274*	1	0	-2
C[C@](O)(CNC(=O)C1(c2ccccc2)CCOCC1)c1ccc(-c2ccccc2)cc1	x	x	x	x	-14	x
O=C(C1=COCCO1)N(C[C@H]1CCCO1)c1nc2c(C(F)(F)F)cccc2s1	x	x	x	x	-11	x
Cc1cc(C)c(S(=O)(=O)N2CCCCC2CCNC(=O)C(=O)NCCc2ccco2)c(C)c1 (configuration not stated)	x	x	x	x	3	x
Cc1cc(NC(=O)CCCN2C(=O)/C(=C\c3ccco3)SC2=S)no1	x	x	x	x	0	x
C=CCONC(=O)c1cc(OCC(F)(F)F)ccc1OCC(F)(F)F	-3	8	24141*	-3	-15	-2
Cc1cc(CNC(=O)c2cc(-c3ccccc3)nc3ccccc23)nn1C	-2	10	4049	0	-14	-1
Cc1cc(-c2ccccc2)nc(N/N=C/c2ccco2)n1	-5	-2	24412*	-2	x	-3
CCOc1cc2c(cc1C=O)OC(C)C2 (configuration not stated)	-6	0	3346	0	-1	-3
Cc1cc(C)cc(C(=O)N2CCCCCC2)c1	2	8	23038*	-1	4	-1
Cc1ccc(OCC(=O)NN=C2c3ccccc3-c3ccccc32)cc1	0	39	23454*	-1	-8	1
CCOC(=O)N1CCN(C(=O)c2cc(C)c3c(C)nn(-c4ccccc4)c3n2)CC1	-1	-1	23022*	-1	-1	1
C=CCSc1ncccc1C(=O)O	-5	2	23263*	-3	-16	-3
COc1cccc(-c2ccc(=O)n(CCCC(=O)NCc3ccccc3Cl)n2)c1	x	x	x	x	39*	x
CCCn1nnc(NC(=O)c2cc3ccccc3o2)n1	-13	2	11525	-1	-5	1
O=C(NCC[C@H](O)c1ccccc1)c1ccccc1Cl	x	x	x	x	-5	x
COc1cc(C(=O)N2CCC(NC(=O)C(Cc3ccc(C)cc3)NC(C)=O)CC2)cc(OC)c1OC (configuration not stated)	-1	2	22816*	0	-18	-4
O=c1cc(CSc2nnc(-c3ccco3)o2)c2ccccc2[nH]1	0	-3	22171*	u	-11	-8
Cc1nnc(Sc2c(N)n(C)c(=O)n(C)c2=O)s1	-3	-9	20250*	0	1	-7
O=C(NCCc1ccoc1)c1ccc2nsnc2c1	x	x	x	x	6	x
O=C(Nc1nc(-c2ccccn2)cs1)c1ccc2ncsc2c1	x	x	x	x	19	x
Cc1nnc(NC(=O)CSc2ccc(-c3ccccn3)nn2)s1	x	x	x	x	56*	x
O=C(NCc1ccsc1)C12CC3CC(CC(C3)C1)C2	x	x	x	x	-8	x
Cc1cc(C)c2[nH]c(=O)c(C(c3nnnn3CC3CCCO3)N3CCC(C)CC3)cc2c1 (configuration not stated)	-3	-15	26168*	u	-3	-1
COc1cc(/C=C(\C#N)c2nc(-c3cc4ccccc4oc3=O)cs2)cc([N+](=O)[O-])c1O	x	x	x	x	0	x
SMILES	BoNT-F LC inh	MazEF act	Autofluor counter	BoNT-A LC inh2	PriA SSB inh	Anthrax LF inh2
CCN(CC)C(=O)c1ccc(NS(=O)(=O)c2ccccc2)cc1	6	-24	3742	1	8	2
Cc1ccc(NC(=O)Cn2nc3ccccc3n2)cc1	x	x	x	x	-13	x
NS(=O)(=O)c1cc(C(=O)N2CCc3ccccc32)c(Cl)cc1Cl	1	6	18762*	3	-9	-4
CC(C)n1c(NCc2cc(Cl)ccc2O)nc2ccccc21	-19	5	6473	-1	-16	-7
CC(C)C(=O)Nc1ccc(NC(=S)NC(=O)c2cc3ccccc3o2)cc1	-8	4	4307	-1	1	1
CCn1nnc2c(NCCn3ccc4ccccc43)ncnc21	x	x	x	x	4	x
Cc1cc(C)cc(N2C(=O)C3N=NN(c4ccc(C)c(C)c4)C3C2=O)c1 (configuration not stated)	x	x	x	x	-11	x
C/C=C/c1ccc(OCC(O)CN2CCN(c3ccccc3F)CC2)c(OC)c1 (configuration not stated)	x	x	x	x	0	x
